About 83,000 compounds went through this panel and 20% of them were active in at least one assay; those are over-represented in the sample as a whole.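 Activity criterion: percent growth below 10, measured after cells in 96-well plates were exposed to a single compound concentration for 48 hours.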 Active and inactive are the calls of the source.

This experiment has as its system MDA-MB-468 breast. Put plainly: NCI-60 one-dose screen, 48 h (100 = growth as untreated, 0 = no growth, -100 = all killed). To be noted: 10 µM unless noted.
Turning to `COc1cc(/C=N/NC(=O)c2ccccc2Nc2cccc(C(F)(F)F)c2)cc(OC)c1OC`, the growth was -20.8% (active).
As for `COc1ccc2nc(NC(=O)c3cccnc3Nc3cc(OC)c(OC)c(OC)c3)sc2c1`, the figure is 60.3% (inactive); as for `Cn1nc(CC#N)c2c(=N)n(N)cnc21`, 106% (inactive).
Consider `CON=C1C[C@]2(C[C@@H]3C[C@@H](C/C=C(\C)C[C@@H](C)/C=C/C=C4\CO[C@@H]5[C@H](O)C(C)=C[C@@H](C(=O)O3)[C@]45O)O2)O[C@H](/C(C)=C/C(C)C)[C@H]1C`, for which the growth is 49% (inactive).
As for `O=C(c1ccccc1)C(Sc1ccccc1)c1ccccc1` (stereo not given), the figure is 88.7% (inactive); as for `CC(C)CCC[C@@H](C)C1CCC2C3CCC4=C/C(=N/OCCN(C)C)CC[C@]4(C)C3CC[C@@]21C` (stereo not given in full), 87.3% (inactive).
As for `CCN(CC)CCNC(=O)n1cc(-c2ccncc2)c(-c2ccc(Cl)c(OC)c2)n1`, the figure is 88.3% (inactive); as for `CCCCC(CC)OC(=O)C(Br)CC` (stereo not given), 106% (inactive).
Turning to `O=[N+]([O-])c1ccccc1Sc1ccccc1[N+](=O)[O-]`, the growth is 92.1% (inactive).
The result for `CCN(C(=O)CCl)C(C)(C)C(SSSC(c1ccc(Cl)cc1)C(C)(C)N(CC)C(=O)CCl)c1ccc(Cl)cc1` (stereo not given) reads 5.76% (active).
With `CCOC(=O)C1C(=O)C=C(c2cc(OC)c(OC)c(OC)c2)CC1c1sc(N(C)Cc2ccccc2)nc1Cl` (stereo not given), the growth is 71.2% (inactive).
The result for `Cc1cc(O)c2c(c1)C(=O)C(c1c(C)cc3c(c1O)C(=O)C=CC3=O)=CC2=O` reads 53.2% (inactive); that for `CCOC(C=O)OCC`, 102% (inactive).
As for `COc1cc(Nc2ncnc(Nc3ccc4c(n3)NC(=O)C(C)(C)O4)n2)cc(OC)c1OC`, the figure is -24.5% (active); as for `O=[N+]([O-])c1cc2c(cc1Br)-c1ccccc1C2`, 16.7% (inactive).
The result for `COCCOc1ccc(-c2csc(NC(C)=O)n2)cc1NS(=O)(=O)c1cccc2c(N(C)C)cccc12` reads 90.3% (inactive).
In the case of `CCCCNCCCCCNc1cc(OC)cc2cccnc12`, the growth is 68.8% (inactive).
As for `OC(c1cc(-c2cccc(Cl)c2)nc2ccccc12)C1CCCCN1` (stereo not given), the figure is -77.5% (active); as for `CC1Cc2c(N(C)C)ncnc2N(C)c2ccc(O)cc21` (stereo not given), 79.4% (inactive).
As for `Cc1nc(NC(=O)COc2ccc(/C=C3\Cc4ccc(Cl)cc4C3=O)cc2)sc1C`, the figure is 112% (inactive); as for `COc1cc2nc(-c3ccc(C)cc3)cc(OCCCNCC3CCCO3)c2cc1OC` (stereo not given), 68.8% (inactive).
The result for `CCN(CC)c1ccc(/C=N/NC(=O)c2ccccc2Nc2ccnc(C(F)(F)F)c2)c(O)c1` reads 24.7% (inactive); that for `COc1cc(-c2csc(NC(=O)Nc3ccc(Cl)cc3)n2)cc(OC)c1OC`, 13.5% (inactive); that for `COc1ccc(/C=N\NC(=O)c2ccc3nc(-c4ccc(Br)cc4)[nH]c3c2)cc1`, 32.1% (inactive).
Regarding `COc1ccc(/C=C/c2nc(Nc3cccc(NC(C)=O)c3)c3ccccc3n2)cc1`, the growth was 67.1% (inactive).
The result for `CCOC(=O)c1c(-c2ccc(Cl)cc2)c(C#N)c2c(C#N)c(N)nn2c1N` reads 33.6% (inactive); that for `OC1CCCc2ccccc21` (stereo not given), 97.4% (inactive); that for `O=C(NC1CCCCC1)C(c1cccs1)N(CCc1ccccc1)C(=O)c1ccco1` (stereo not given), 94.1% (inactive).
Turning to `N=C(N)c1ccc(-c2ccc(-c3cc(Cl)cc(Cl)c3)s2)s1`, the growth is -63.4% (active).
As for `Clc1ccc2c(c1)C[C@H]1C[C@@H](c3cccs3)N2O1`, the figure is 106% (inactive).
The result for `O=C1c2c(c3c4cc(Br)ccc4[nH]c3c3ccc4ccccc4c23)C(=O)N1CCN1CCNCC1` reads 79.6% (inactive).
As to `Cc1ccc(-c2cc3nc(C(Cl)Cl)nc(C)n3n2)cc1`, the growth is 110% (inactive).
The result for `CCCc1cc2cc(-n3nc(C)c4c3CC(C)(C)CC4=O)cc(NC3CCC(O)CC3)c2c(=O)[nH]1` (stereo not given) reads -0.951% (active); that for `Cn1/c(=N\N=C\c2ccccc2OCCO)sc2ccccc21`, 103% (inactive).
The result for `C=C(C)[C@@H]1CC[C@]2(C)[C@H](C=CC3=C4C[C@@](C)(CO)CC[C@]4(C)CC[C@]32C)[C@@]1(C)CCCN` reads -62.1% (active); that for `NC(=O)c1ccc(N=C(N)N=C(N)N)cc1`, 84.5% (inactive).
As for `Cc1ccc2nc(NC(=O)CSC(=S)N3CCN(c4ccccc4)CC3)sc2c1`, the figure is 101% (inactive); as for `CC1(C)CCC(S(=O)(=O)c2ccc3c(c2)/C(=N\O)c2cc(S(=O)(=O)N4CCN(c5ccc(F)cc5O)CC4)ccc2-3)CC1`, -82.5% (active); as for `COc1cc2ncnc(Nc3ccc(S(=O)(=O)Nc4cc(C)on4)cc3)c2cc1OCCCN1CCN(c2ccc(F)cc2)CC1`, 103% (inactive).
Turning to `Cc1ccc2c(c1)C(C)Cc1c(Cl)ncnc1N2C` (stereo not given), the growth is -26.4% (active).

Values taken from PubChem BioAssay (NCI).
